Rows were chosen to be rich in hits. Some 11% of all compounds tested hit in one or more screens of this group.
Luciferase inh: inhibitors of firefly (Photinus pyralis) luciferase; P08659; purified P. pyralis luciferase, luminescence, biochemical; Potency, µM (series often up to 115 µM), actives largely listed as inhibitors; 2.5% of 76,000 active; AID 1347043; further: nearly all actives have a fitted effect of over 65% in size
Target sequence (P08659 whole entry, looked up): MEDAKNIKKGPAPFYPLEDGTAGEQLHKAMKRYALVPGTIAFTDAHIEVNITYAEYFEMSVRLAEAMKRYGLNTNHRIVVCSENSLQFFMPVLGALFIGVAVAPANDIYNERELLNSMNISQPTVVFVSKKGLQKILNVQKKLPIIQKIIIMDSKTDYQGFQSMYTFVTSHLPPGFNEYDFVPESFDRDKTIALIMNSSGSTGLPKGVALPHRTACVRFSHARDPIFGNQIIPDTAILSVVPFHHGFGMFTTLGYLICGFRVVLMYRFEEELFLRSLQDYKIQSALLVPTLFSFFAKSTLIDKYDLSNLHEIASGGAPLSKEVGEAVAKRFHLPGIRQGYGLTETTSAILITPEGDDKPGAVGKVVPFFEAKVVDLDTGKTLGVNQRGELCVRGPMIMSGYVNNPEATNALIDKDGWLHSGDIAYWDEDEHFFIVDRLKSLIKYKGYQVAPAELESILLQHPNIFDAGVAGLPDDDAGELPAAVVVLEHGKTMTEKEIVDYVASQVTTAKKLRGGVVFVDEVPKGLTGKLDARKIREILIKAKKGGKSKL
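Purified 10nM P. pyralis luciferase with 10uM D-luciferin and 10uM ATP in 50mM Tris acetate pH 7.5, 10mM Mg acetate, 0.01% Tween-20, 0.05% BSA. qHTS titration; luminescence read by CCD imager.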
3T3 cytotox: cytotoxic compounds in NIH 3T3 cells; 4.3% of 94,000 active; Potency, µM (top dose mostly 96.7 µM), inactives show at the top dose activity change, negative = cytotoxicity, most hits filed as inhibitors; NIH 3T3 viability, CellTiter-Glo ATP luminescence, 48-72 h; further: nearly all actives have a fitted effect of over 55% in size
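Cells were seeded at 400 per well, treated with pin-transferred compound, and kept 48 or 72 hr at 37 °C before CellTiter-Glo addition and luminescence imaging of cellular ATP.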
hNpr1 antagonist: antagonists of human natriuretic peptide receptor Npr1; AID 1347048; P16066; HEK293 hNpr1 GloSensor cGMP, ANP-stimulated luminescence; Potency, µM (highest dose often 46.3 µM), inactives show at the highest dose activity change, negative = inhibition, hits mostly inhibitors; 1.6% of 76,000 active; calls by dose curve; further: nearly all actives have a fitted effect of over 60% in size
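Compound pre-incubated 30 min at room temperature on GloSensor-loaded HEK293 cells stably carrying hNpr1 and the pGS-40F cGMP biosensor. Stimulation uses hNppA at 0.1 nM final; luminescence is taken at baseline and 20 min post-agonist.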
HEK293 tox: HEK 293 cell cytotoxicity. Potency, µM (highest dose often 115 µM), for inactives: top-dose activity change, negative = cytotoxicity, actives largely listed as inhibitors. 6.6% of 94,000 active. HEK 293 viability, ATP luminescence (CellTiter-Glo), 48-72 h. AID 1345083; further: nearly all actives have a fitted effect of over 60% in size
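HEK 293 cells seeded at 250 cells/well were exposed to compound for 48 or 72 hr at 37 degree Celsius. Viability taken as ATP content by CellTiter-Glo luminescence.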
Starred values were filed as active, the others as inactive; i = inactive; ? = inconclusive; . = no result given; [ ] = dose if it differs, or a comment. Unless noted, the call rests on the fitted dose curve; in most records, active means well fitted curve in the direction sought with a large enough effect; inconclusive means small, poorly fitted or top-dose-only effect, or another doubt; inactive means no such curve, though single readings can be large; an effect the other way counts as inactive or inconclusive. On the % scale 0 is the no-effect control and ±100 the full control effect; potency means the concentration at half of the fitted maximal effect.

SMILES	Luciferase inh	3T3 cytotox	hNpr1 antagonist	HEK293 tox
O[C@@H]1C[C@@H](c2nc(-c3ccc(OC(F)(F)F)cc3)no2)N(C2CCOCC2)C1	40µM*	?	-10%[70.6 µM]	?
CNC(=O)CCn1ncc2cc(OCc3ccccc3-c3ccc(F)c(Cl)c3)ccc21	?	79µM*	?	100µM*
Cc1nn(CCO)c(C)c1NC(=O)CCc1cc2n(n1)CCCNC2	i	0%	2%	2%
Cc1nn(-c2ccccc2)c2c1C(C1CC1)N(C1CCN(C(=O)NC3CCCC3)C1)C2=O (stereo not drawn)	.	?	.	45µM*
CC(C)C[C@@H]1N[C@H](C(=O)N2CCOCC2)Cc2c[nH]c3cccc1c23	i	0%[174 µM]	4%[70.6 µM]	-5%[172 µM]
CCNC(=O)[C@@H]1C[C@H](NC(=O)c2cccc(-c3ccc(F)cc3)c2)CN1C	35µM*	-28%	1%	?
Cc1ccc(CNC(=O)c2ccc(NC(=O)c3cc4c(=O)[nH]c(C)cn4n3)cc2)cc1	11µM*	-4%	6%	?
CC1CCN(CC2CCCCCN2C(=O)Nc2ccc3c(c2)OCCO3)CC1 (stereo not drawn)	16µM*	-14%	-13%	?
COc1ccccc1-c1cccc(CN2CCC(N[S+](=O)([O-])c3c(C)noc3C)CC2)c1	.	35µM*	.	35µM*
FC(F)(F)c1cccc(-c2nccn3c(C4CN(Cc5ccc6cn[nH]c6c5)C4)ncc23)c1	i	40µM*	-16%	45µM*
C[C@H](N)C(=O)N1CCC(n2nccc2NC(=O)Nc2ccccc2Cl)CC1	i	3%	1%	?
Cc1nn(-c2ccccc2)c2c1C(C(C)C)N(C1CCN(C(=O)Nc3ccccc3)CC1)C2=O (stereo not drawn)	.	-6%	.	i
Cc1ccc(-c2cnc([C@@H]3COCCN3Cc3ccccc3F)[nH]2)cc1	i	?	-17%[70.6 µM]	?
COc1ccc(Cl)cc1C(=O)N1CCC2(CC1)N(c1ccccc1)C(=O)CS2(=O)=O	i	-12%	0%	-12%
COc1ccc(-c2[nH]nc3ncc(-c4ccc(C)cc4)nc23)cc1F	i	40µM*	-4%[70.6 µM]	45µM*
Cc1cc(C)cc(-c2ccc(CN3CCCC(N[S+](=O)([O-])c4cccc(C(F)(F)F)c4)C3)cc2)c1 (stereo not drawn)	.	32µM*	.	?
COc1ccc(-n2nc(C)c([C@H]3C=C[C@@H](OC(=O)Nc4ccc(Br)cc4)C3)c2C)cc1	35µM*	?	11µM*	?
OC1(c2ccc(F)cc2)CCN(c2nccc(-c3ccccn3)n2)CC1	i	-23%	-5%	?
CC(=O)N[C@H]1C[C@@H](Cc2cc(C(C)(C)C)on2)C1(C)C	i	?	3%[70.6 µM]	1%[230 µM]
COC(=O)N1CCC(N2C(=O)c3c(c(C)nn3-c3ccccc3)C2C(C)C)CC1 (stereo not drawn)	.	-21%	.	?
Cc1ccc(CNC(=O)C2CCc3nc(N4CCN(C(=O)C(C)C)CC4)sc3C2)o1 (stereo not drawn)	i	-17%	-4%	79µM*
COCCC(=O)N1CCC(c2noc(COc3ccc(F)cc3)n2)C1 (stereo not drawn)	i	i	2%	-1%
O=C(Cc1cccs1)NC1CCCc2c1[nH]c1c(Cl)cccc21 (stereo not drawn)	i	32µM*	-8%	?
Cc1ccc(C(=O)N2CCCC3(C2)NC(=O)N(Cc2ccccc2)C3=O)cc1 (stereo not drawn)	i	-25%	0%	?
CN(CCc1ccccn1)C(=O)CCc1ccc2c(c1)CN(S(C)(=O)=O)CCO2	i	-8%	6%	3%
SMILES	Luciferase inh	3T3 cytotox	hNpr1 antagonist	HEK293 tox
O=C1Nc2ccccc2CC12CCN(Cc1ccc(Cl)cc1)CC2	.	?	.	89µM*
Cc1cc(C)cc(-c2ccc(CN3CCCC(NC(=O)NC(C)C)C3)cc2)c1 (stereo not drawn)	.	-26%	.	-27%
Cc1ccc(Nc2ccnc(N3CCCC(C(=O)NCc4ccccc4F)C3)n2)cc1 (stereo not drawn)	.	14µM*	.	10µM*
CN1CCCN(S(=O)(=O)c2ccc3c(c2)OCCO3)c2ccccc21	i	?	-13%	32µM*
COCCNC(=O)c1c(C)noc1-c1cc(OC)c(OC)c(OC)c1	i	-4%	4%	-1%
CC(CNc1nccc(C2(c3ccccc3Cl)CCNCC2)n1)CN(C)C (stereo not drawn)	i	?	6%	-27%
COc1cccc(Nc2ncc3c(n2)C(C)(C(=O)NCC2CC2)CC3)c1 (stereo not drawn)	i	?	-24%[70.6 µM]	50µM*
COCC(=O)N1CCn2c(nn(-c3ccncc3)c2=O)C1	i	-15%[138 µM]	9%[70.6 µM]	-8%[172 µM]
COCCCNC(=O)C(NC(=O)c1ccc(F)cc1)C1CCN(C(=O)C2CC2)CC1 (stereo not drawn)	i	-19%	0%	-8%
Cc1sc2cc(C(=O)N3CCCC3)[nH]c2c1CN1CCCCC1	i	4%	0%	-4%
O=C(c1ccc2c(c1)OCO2)N1CCC(Cc2nc(-c3ccccc3)no2)CC1	?	?	4µM*	10µM*
O=C(O)C1CCCN(Cc2ccccc2OCCCN2CCOCC2)C1 (stereo not drawn)	i	-4%	1%	?
COc1ccccc1CC(=O)N1CCc2c(nc[nH]c2=O)C1	i	2%	-9%	12%
Cc1noc(C)c1C(=O)N1CCC2(CC1)CC(c1ccccc1)C(=O)N2C (stereo not drawn)	i	-25%	4%	i
Cn1cccc1C(=O)N1CCC(n2cc(-c3nc(-c4ccccc4)no3)nn2)CC1	?	?	-20%	?
CCOC(=O)CNC(=O)N1CC2(CCCCC2)CC1COc1ccc(OC)cc1 (stereo not drawn)	.	-29%	.	-26%
CC(C)Cc1noc(-c2ccc(N3CCCC(C(C)(C)O)C3)nc2)n1 (stereo not drawn)	i	?	-11%	?
CC(C)(N)c1cn(CC2CCN(C(=O)NC3CCCCCC3)CC2)nn1	i	-15%	0%	-12%
CC(=O)Nc1ccc(S(=O)(=O)N[C@H]2CO[C@H]3[C@@H]2OC[C@H]3OC(=O)Nc2ccc(C(C)=O)cc2)cc1	i	-22%	-6%	i
Cc1nn(-c2ccccc2)c2c1C(C)N(C1CCN(C(=O)Cc3ccc(F)cc3)CC1)C2=O (stereo not drawn)	.	?	.	50µM*
O=C(Nc1cccs1)N1CCNc2cnc(Nc3cccc(C(F)(F)F)c3)nc2C1	i	79µM*	-5%[70.6 µM]	79µM*
O=C(NCc1cccc(C(F)(F)F)c1)c1ccc2nc(-c3ccccn3)oc2c1	.	40µM*	.	?
COc1cccc(CN2Cc3nc(N(C)c4ccccc4)ccc3OCC2=O)c1	?	?	?	89µM*
OC1(c2csc(CN3CCc4ccccc4C3)n2)CCN(C2CCC2)CC1	i	100µM*	4%[70.6 µM]	71µM*
CCOCCOC1CCN(C(=O)Cc2cccnc2)CC1	i	-17%	-5%	-4%

Bioassay records from PubChem.
